# Source: PubChem BioAssay
# ClpP mod: qHTS Assay for Activators of ClpP | purified B. subtilis ClpP, FRET peptide cleavage, 20 min | Potency, µM (series often up to 57.5 µM), for inactives: top-dose activity change, negative = active | actives 1.9% (n = 340,000) | AID 651965, 2013; active = well fitted falling curve with a large enough effect; inconclusive = small, poorly fitted or top-dose-only effect; inactive = no such curve, though single readings can be large or run the other way; note: the source files actives as falling curves though it sought activators and does not explain the sign; nearly all actives have a fitted effect of over 65% in size
# Target sequence (P80244 whole entry, looked up): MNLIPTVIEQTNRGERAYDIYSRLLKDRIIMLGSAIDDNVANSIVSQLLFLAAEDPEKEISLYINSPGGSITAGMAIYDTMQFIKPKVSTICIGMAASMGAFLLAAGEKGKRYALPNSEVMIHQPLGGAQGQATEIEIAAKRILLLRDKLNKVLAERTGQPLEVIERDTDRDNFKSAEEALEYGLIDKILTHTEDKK
#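 ClpP 10 microg/mL final, pH 8 Tris/KCl buffer with BSA, glycerol, Tween-20; compound pinned in; FRET-FV substrate; RT 20 min; Ex320/Em430; ΔFRET vs ADEP 5.8 microM, DMSO, no enzyme.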
# TDP1 cell CPT: growth inhibition of DT40 Tdp1-/-;hTDP1 cells with camptothecin (screen for TDP1 inhibitors) | actives 12% (n = 420,000) | AID 686979 | chicken DT40 Tdp1-/-;hTDP1 cells + 20 nM CPT, ATP luminescence, 48 h | Potency, µM (titrated, usually from 46.2 µM), inactives show top-dose activity change, negative = growth inhibition, hits mostly inhibitors; note: % is set by controls: 0 for no effect and ±100 for the full control effect; nearly all actives have a fitted effect of over 55% in size
#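 Chicken DT40 Tdp1-/- cells complemented with human TDP1, 400 cells/well, exposed to compounds plus 20 nM camptothecin for at least 48 h at 37 C; viability read as ATP content by CellTiter-Glo luminescence.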
# TDP1 block: inhibitors of human tyrosyl-DNA phosphodiesterase TDP1; Potency, µM (series often up to 130 µM), without a hit: at the highest dose activity change, negative = inhibition, hits mostly inhibitors; actives 0.28% (n = 350,000); recombinant TDP1, AlphaScreen DNA substrate cleavage; Q9NUW8; note: % is set by controls: 0 for no effect and ±100 for the full control effect; nearly all actives have a fitted effect of over 40% in size
#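 Enzyme-compound mixtures sat 15 min at room temperature, followed by a 5 min reaction with 15 nM final substrate and 10 min with AlphaScreen beads. Recombinant human Tdp1 was used at 1 nM final.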
# DT40 TDP1 no CPT: qHTS for Inhibitors of human tyrosyl-DNA phosphodiesterase 1 (TDP1): qHTS in cells in absence of CPT | actives 15% (n = 420,000) | DT40 Tdp1-/- hTDP1 cells, no CPT, ATP luminescence, 48 h | AID 686978, 2013 | Potency, µM (doses to about 46.2 µM), for inactives: at the highest dose activity change, negative = growth inhibition, usual class: inhibitors; note: % is set by controls: 0 for no effect and ±100 for the full control effect; nearly all actives have a fitted effect of over 55% in size
#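 Luminescent ATP content (CellTiter-Glo) served as the growth readout. Knockout chicken DT40 cells expressing human TDP1 were exposed to compounds without camptothecin for a minimum 48 hr at 37 °C.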
# Starred values were filed as active, the others as inactive; ? = inconclusive; / = no result given; [ ] = dose if it differs, or a comment. Only some compounds are listed: those with a hit (about 17% of all), similar ones and a draw of the others. Unless noted, calls come from the whole dose curve; as a rule, active = well fitted curve in the direction sought with a large enough effect; inconclusive = small, poorly fitted or top-dose-only effect, or another doubt; inactive = no such curve, though single readings can be large; an effect the other way counts as inactive or inconclusive. Potency is the fitted concentration of half-maximal effect.
SMILES,ClpP mod,TDP1 cell CPT,TDP1 block,DT40 TDP1 no CPT
CC(C)(C)NC(=O)C(=O)NNC(=O)c1cccc(F)c1,-2%,4%,5%,-60%
NC(=O)C1CCN(C(=O)Cc2ccsc2)CC1,-1%,-4%,3%,4%
COC(=O)c1nc(N2CCN(S(=O)(=O)c3ccc(C)cc3)CC2)c2ccccc2n1,-6%,?,2%,18µM*
O=C(NCC(c1cccs1)N1CCOCC1)c1ccc(OCc2ccccc2)cc1 (centres undefined),-2%,15µM*,0%[56.1 µM],21µM*
COc1ccc(OC)c(NC(=O)CSC2=Nc3ccccc3C3=NC(CCC(=O)NC4CCCCC4)C(=O)N23)c1 (centres undefined),-14%,0%,4%,-27%
CC(=O)c1ccc(NC(=O)c2ccc3nc(-c4ccco4)c(-c4ccco4)nc3c2)cc1,-14%,?,11µM*,?
CC(=O)c1ccc(N2CCN(C(=O)c3cccc(Oc4ccccc4)c3)CC2)cc1,/,16µM*,6%,18µM*
O=C(O)C1=C[C@@H](c2coc3ccccc3c2=O)C[C@@H](OCCCCO)O1,6%,12%,5%,5%
Cc1ccc(S(=O)(=O)N2CCN(C(=O)c3cc(S(=O)(=O)N(C)C)ccc3N3CCCC3)CC2)c(C)c1,4%,?,0%,16µM*
CCCCN(CCCC)CC(O)COc1ccccc1Br (centres undefined),-1%,?,0%,16µM*
Cc1cccc(NC(=O)CSc2nc3ccccc3nc2N2CCOCC2)c1C,2%,?,2%,?
Cc1nn(-c2ccccc2)c(Cl)c1/C=N/NC(N)=O,/,2%,-3%,-12%
COc1ccc([C@H]2N[C@]3(CCCN(Cc4ccccc4)C3=O)[C@H]3C(=O)N(C)C(=O)[C@@H]23)cc1,-1%,-14%,/,-21%
CCN(c1ccccc1)S(=O)(=O)c1ccc(C(=O)Oc2ccc(C(C)=O)cc2)cc1,-2%,-13%,0%,-5%
O=C(Nc1cc(-c2nc3ncccc3o2)ccc1Cl)c1cccs1,?,?,4%,21µM*
CC(=O)N1c2ccc(S(=O)(=O)N(C)CC(=O)NCc3ccc(C)cc3)cc2CC1C (centres undefined),-3%,-20%,0%,-7%
Nc1ncnc2c1ncn2C1OCC(O)C1O (centres undefined),-1%,18µM*,/,13µM*
COc1ccc(CN2CCc3ccc(NC(=O)CCc4ccccc4OC)cc3C2)c(O)c1,/,15µM*,5%,23µM*
COc1ccccc1CNc1nc(NC(C)C)nc2ccsc12,-26%,12µM*,/,12µM*
CNC(=O)c1c(NC(=O)CS(=O)(=O)c2ccccc2)sc(C)c1C,-2%,-9%,/,-28%
Nc1nc(SCC(=O)N2CCCC2)[nH]c(=O)c1-c1ccccc1,2%,?,0%,26µM*
Cc1ccc(SC[C@H](Cc2ccccc2)N2CCN(CC(C)C)CCC2=O)cc1,0%,?,2%,18µM*
CCOC(=O)c1c(C)[nH]c(C)c1S(=O)(=O)N1CCC(C(=O)NCc2ccc(OC)cc2)CC1,0%,-6%,4%,-11%
CCOc1ccc(C(=O)NCC(c2cccs2)N2CCOCC2)cc1 (centres undefined),3%,-14%,-2%,-2%
COC(=O)c1ccccc1NC(=O)COc1ccc(S(=O)(=O)NC(C)C)cc1,-11%,?,0%,?
SMILES,ClpP mod,TDP1 cell CPT,TDP1 block,DT40 TDP1 no CPT
COc1ncnc2c1oc1ccccc12,-3%,-4%,0%,-28%
CCCOc1ncnc2c1[nH]c1ccc(OC)cc12,?,6.5µM*,2%,8.2µM*
COc1ccc(Cn2c(C(=O)O)c(CNCc3ccccc3F)c3ccc(OC)cc32)cc1,-7%,?,3%,16µM*
CC(=O)N1CCc2cc(Br)cc(S(=O)(=O)CCC(=O)N3CCN(c4ccccc4)CC3)c21,-1%,2%,-3%,-4%
CCc1ccc(NC(=O)c2cnn(-c3ccccc3)c2-n2cccc2)cc1,-3%,18µM*,3%,?
CN(C(=O)c1ccc(NC(=O)Cc2cccc(NC(=O)C3CCCN(C(=O)CCc4ccccc4)C3)c2)cc1)C1CCCC1 (centres undefined),-1%,29µM*,-2%,?
O=C(NN(C(=O)c1ccccc1)c1ccccc1)c1ccccc1,/,-14%,71µM*,-7%
O=C(NCCO)c1nc(C(=O)c2ccccc2)c2ccccc2n1,0%,23µM*,3%,?
Cc1ccc2[nH]c3c(NCCN4CCOCC4)ncnc3c2c1,1%,?,1%,?
O=C(Nc1cc2c(cc1C(=O)c1ccccc1)OCCO2)c1ccc(Br)cc1,2%,2%,-2%[12.3 µM],6%
COc1ccc(NS(=O)(=O)c2cc(NC(=O)c3cccs3)ccc2N2CCCC2)cc1,-2%,?,11%,21µM*
COc1cccc(-c2ncc3ccccc3c2COC(=O)c2ccco2)c1,-1%,?,1%,?
O=C(NCCCNC(=O)c1ccc(-c2cccc(Cl)c2)o1)c1cnccn1,/,-15%,/,?
CC(C)c1ccc(NC(=O)c2ccc(-c3ccnn3C)c3ccoc23)cc1,-7%,16µM*,/,21µM*
Cc1c(C(=O)NCC2(c3ccccc3)CCOCC2)cnn1-c1nccc(-c2ccco2)n1,/,?,/,-23%
O=[N+]([O-])c1cccc(N/N=C/c2ccc(N3CCOCC3)cc2)c1,/,18µM*,9%,16µM*
O=C(c1ccco1)N1CCN(C(=O)c2ccc(CS(=O)c3cccc(Cl)c3)o2)CC1 (centres undefined),0%,-16%,3%,-17%
CN(CC(=O)NC(=O)NCc1ccco1)Cc1nc2ccccc2c(=O)[nH]1,-1%,4.6µM*,50µM*,1.6µM*
COc1cccc(OCC(=O)O/N=C(\N)c2ccncc2)c1,/,1%,2%[0.0935 µM],-3%
Cc1ccc(-n2c(SCC(=O)N3CCCc4ccccc43)nnc2-c2cccnc2)c(C)c1,/,?,7%,23µM*
CC(=O)c1ccc(F)c(-c2cc(C)cc3c2OC(CNC(=O)c2csc(C)n2)C3)c1 (centres undefined),/,8%[9.04 µM],/,21µM*
COc1ccc(-n2c(/C=C/c3cccc4ccccc34)nc3ccccc3c2=O)cc1Cl,2%,21µM*,5%,21µM*
COc1ccc(OC)c(S(=O)(=O)N2Cc3ccccc3CC2C(=O)Nc2ccc(C(C)=O)cc2)c1 (centres undefined),-2%,?,10%,10µM*
NC(=O)c1nsc(C(=O)N(c2ccc3c(c2)OCCO3)C(C(=O)NCC2CCCO2)c2ccc(F)cc2)c1N (centres undefined),/,15µM*,8%,18µM*
